In the supplement of paper PMC11732987, “Enantioselective OTUD7B fragment discovery through chemoproteomics screening and high-throughput optimisation” (Communications Chemistry, 2025):

How the values were obtained:
Assay in all cases: log2 ratio of Biotin-Ahx-Ub-VS probe labelling (fragment/DMSO); higher = less target engagement (more negative = stronger competition), active = hit call of the paper (q ≤ 0.05, log2 ratio ≤ -1)
Conditions in all cases: compound concentration: 200 uM; treatment time: 3 h
USP16 = USP16 (UniProt Q9Y5T5)
Method in brief: (§1)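 Labelled DUBs from HEK293T lysate were NeutrAvidin-enriched, digested with LysC and trypsin, and run by diaPASEF LC-MS/MS. Before that, each 495 µg sample in Tris/CHAPS/IGEPAL buffer with protease inhibitors was treated in triplicate with fragment at 200 µM or vehicle for 3 h, then with Biotin-Ahx-Ub-VS at 0.5 µM final for 1 h. Values are average log2 ratios of fragment over vehicle by unpaired t-test, based on global-median-normalised Spectronaut label-free quantities from proteins with ≥2 unique peptides.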

USP19 = target: T1, USP19 (UniProt O94966)
T1 sequence (whole entry): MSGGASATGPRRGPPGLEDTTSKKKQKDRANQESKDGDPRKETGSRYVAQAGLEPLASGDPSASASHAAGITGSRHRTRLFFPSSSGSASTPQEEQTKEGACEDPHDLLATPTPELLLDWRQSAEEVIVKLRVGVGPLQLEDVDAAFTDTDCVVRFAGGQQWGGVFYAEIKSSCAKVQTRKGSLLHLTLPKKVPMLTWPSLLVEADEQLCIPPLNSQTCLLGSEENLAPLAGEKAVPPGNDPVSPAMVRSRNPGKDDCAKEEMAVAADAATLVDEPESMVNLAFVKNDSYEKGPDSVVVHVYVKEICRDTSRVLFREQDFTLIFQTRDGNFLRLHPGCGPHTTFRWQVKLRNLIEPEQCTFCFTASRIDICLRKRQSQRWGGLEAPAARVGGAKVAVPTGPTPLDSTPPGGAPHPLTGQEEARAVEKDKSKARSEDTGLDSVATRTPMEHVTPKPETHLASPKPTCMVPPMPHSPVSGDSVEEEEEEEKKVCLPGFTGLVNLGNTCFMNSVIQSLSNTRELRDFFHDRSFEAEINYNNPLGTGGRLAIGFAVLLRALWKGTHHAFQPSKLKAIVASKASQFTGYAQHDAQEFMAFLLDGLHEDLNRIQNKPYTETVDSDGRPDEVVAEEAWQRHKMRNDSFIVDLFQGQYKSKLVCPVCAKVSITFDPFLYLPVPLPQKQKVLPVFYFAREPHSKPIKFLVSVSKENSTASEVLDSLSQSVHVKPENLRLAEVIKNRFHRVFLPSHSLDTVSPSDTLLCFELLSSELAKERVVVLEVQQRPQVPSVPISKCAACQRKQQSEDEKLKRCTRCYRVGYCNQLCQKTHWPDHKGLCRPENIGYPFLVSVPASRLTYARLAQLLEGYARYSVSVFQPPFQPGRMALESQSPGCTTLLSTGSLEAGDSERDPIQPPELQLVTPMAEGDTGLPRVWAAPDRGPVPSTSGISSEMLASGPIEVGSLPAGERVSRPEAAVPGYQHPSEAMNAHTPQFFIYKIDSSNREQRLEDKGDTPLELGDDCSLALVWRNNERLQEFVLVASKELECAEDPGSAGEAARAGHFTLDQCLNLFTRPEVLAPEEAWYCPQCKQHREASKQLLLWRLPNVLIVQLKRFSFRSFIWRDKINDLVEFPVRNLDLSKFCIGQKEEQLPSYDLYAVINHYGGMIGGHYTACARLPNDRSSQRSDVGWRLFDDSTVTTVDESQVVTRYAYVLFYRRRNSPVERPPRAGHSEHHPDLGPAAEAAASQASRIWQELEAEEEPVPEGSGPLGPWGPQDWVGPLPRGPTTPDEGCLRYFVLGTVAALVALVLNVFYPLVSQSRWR
Method in brief: as §1

USP24 = USP24 (UniProt Q9UPU5)
Method in brief: as §1

USP25 = target: T2, USP25 (UniProt Q9UHP3)
T2 sequence (whole entry): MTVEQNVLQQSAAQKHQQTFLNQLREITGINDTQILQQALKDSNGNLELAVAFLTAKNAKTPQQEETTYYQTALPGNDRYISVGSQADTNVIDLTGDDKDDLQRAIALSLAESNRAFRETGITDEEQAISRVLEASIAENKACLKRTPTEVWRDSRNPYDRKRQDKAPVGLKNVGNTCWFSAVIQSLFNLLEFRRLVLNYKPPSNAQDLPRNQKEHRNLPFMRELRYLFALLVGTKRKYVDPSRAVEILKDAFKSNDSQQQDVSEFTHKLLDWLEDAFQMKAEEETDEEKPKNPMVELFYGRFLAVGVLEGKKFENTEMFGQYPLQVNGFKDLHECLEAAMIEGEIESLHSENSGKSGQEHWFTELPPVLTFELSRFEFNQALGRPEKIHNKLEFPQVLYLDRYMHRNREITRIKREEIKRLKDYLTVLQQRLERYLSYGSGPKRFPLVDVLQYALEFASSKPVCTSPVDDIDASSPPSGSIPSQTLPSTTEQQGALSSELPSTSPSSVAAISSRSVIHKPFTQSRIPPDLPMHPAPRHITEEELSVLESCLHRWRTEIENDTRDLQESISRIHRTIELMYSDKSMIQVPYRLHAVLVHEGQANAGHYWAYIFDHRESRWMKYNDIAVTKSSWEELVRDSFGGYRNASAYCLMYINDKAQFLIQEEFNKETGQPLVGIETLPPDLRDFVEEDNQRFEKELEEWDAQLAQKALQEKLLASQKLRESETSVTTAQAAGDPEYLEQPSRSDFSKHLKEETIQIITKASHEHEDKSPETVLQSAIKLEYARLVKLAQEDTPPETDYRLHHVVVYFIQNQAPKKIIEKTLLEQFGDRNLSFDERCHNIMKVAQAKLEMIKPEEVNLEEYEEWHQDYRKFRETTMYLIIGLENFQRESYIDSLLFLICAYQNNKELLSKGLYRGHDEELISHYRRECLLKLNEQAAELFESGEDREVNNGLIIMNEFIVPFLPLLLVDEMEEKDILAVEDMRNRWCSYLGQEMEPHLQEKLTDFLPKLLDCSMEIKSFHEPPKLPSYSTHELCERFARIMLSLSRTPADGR
Method in brief: as §1

USP28 = target: T3, USP28 (UniProt Q96RU2)
T3 sequence (whole entry): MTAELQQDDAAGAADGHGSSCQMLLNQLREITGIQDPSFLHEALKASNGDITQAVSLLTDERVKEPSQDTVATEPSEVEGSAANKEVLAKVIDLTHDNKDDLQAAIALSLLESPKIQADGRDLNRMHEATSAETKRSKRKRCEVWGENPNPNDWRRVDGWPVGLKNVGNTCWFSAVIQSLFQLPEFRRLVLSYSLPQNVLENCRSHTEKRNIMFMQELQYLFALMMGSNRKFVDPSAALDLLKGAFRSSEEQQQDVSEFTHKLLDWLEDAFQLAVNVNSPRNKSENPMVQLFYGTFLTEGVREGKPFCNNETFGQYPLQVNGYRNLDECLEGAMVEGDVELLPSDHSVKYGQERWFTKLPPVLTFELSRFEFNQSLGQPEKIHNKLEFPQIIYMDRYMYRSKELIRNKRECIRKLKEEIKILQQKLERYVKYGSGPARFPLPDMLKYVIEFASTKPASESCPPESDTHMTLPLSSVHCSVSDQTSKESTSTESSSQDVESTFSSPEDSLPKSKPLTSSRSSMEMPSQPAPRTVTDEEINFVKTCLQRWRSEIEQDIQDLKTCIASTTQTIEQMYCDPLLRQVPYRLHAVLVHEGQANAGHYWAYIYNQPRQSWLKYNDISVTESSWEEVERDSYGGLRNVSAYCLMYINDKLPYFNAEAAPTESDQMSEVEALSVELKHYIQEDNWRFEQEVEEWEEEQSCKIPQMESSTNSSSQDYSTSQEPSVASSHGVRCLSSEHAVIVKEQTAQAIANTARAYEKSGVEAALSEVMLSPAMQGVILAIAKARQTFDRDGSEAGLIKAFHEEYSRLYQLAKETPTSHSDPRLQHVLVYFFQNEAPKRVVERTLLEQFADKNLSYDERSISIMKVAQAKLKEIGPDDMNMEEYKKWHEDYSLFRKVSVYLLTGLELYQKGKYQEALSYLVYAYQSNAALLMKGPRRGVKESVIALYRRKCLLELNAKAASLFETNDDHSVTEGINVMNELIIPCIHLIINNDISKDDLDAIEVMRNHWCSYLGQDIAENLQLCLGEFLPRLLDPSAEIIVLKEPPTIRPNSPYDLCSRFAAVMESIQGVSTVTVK
Method in brief: as §1

Measured: log2 ratio of Biotin-Ahx-Ub-VS probe labelling

USP16, sequence (Q9Y5T5 whole entry, looked up, the tested form may be a part): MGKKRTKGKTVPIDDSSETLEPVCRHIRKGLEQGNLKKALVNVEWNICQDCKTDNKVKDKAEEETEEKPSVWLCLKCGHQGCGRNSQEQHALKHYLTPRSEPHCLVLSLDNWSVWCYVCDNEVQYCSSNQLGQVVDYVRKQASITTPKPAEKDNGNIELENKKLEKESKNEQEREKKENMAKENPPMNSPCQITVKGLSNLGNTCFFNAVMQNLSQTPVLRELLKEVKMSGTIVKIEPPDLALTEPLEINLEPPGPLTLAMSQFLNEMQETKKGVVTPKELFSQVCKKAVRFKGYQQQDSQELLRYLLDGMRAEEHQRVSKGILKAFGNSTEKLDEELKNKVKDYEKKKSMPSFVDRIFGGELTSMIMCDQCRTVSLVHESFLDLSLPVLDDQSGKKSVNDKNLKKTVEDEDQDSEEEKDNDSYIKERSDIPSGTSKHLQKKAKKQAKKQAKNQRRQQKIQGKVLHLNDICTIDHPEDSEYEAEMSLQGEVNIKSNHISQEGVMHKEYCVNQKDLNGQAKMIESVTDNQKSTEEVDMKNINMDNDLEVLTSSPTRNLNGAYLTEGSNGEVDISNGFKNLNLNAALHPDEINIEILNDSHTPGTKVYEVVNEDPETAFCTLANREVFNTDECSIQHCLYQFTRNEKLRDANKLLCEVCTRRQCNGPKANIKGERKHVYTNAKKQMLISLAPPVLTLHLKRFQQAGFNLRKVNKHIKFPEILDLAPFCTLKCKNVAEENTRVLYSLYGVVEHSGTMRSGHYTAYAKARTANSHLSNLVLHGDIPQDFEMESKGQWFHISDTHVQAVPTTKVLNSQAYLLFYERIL
USP24, sequence (Q9UPU5 whole entry): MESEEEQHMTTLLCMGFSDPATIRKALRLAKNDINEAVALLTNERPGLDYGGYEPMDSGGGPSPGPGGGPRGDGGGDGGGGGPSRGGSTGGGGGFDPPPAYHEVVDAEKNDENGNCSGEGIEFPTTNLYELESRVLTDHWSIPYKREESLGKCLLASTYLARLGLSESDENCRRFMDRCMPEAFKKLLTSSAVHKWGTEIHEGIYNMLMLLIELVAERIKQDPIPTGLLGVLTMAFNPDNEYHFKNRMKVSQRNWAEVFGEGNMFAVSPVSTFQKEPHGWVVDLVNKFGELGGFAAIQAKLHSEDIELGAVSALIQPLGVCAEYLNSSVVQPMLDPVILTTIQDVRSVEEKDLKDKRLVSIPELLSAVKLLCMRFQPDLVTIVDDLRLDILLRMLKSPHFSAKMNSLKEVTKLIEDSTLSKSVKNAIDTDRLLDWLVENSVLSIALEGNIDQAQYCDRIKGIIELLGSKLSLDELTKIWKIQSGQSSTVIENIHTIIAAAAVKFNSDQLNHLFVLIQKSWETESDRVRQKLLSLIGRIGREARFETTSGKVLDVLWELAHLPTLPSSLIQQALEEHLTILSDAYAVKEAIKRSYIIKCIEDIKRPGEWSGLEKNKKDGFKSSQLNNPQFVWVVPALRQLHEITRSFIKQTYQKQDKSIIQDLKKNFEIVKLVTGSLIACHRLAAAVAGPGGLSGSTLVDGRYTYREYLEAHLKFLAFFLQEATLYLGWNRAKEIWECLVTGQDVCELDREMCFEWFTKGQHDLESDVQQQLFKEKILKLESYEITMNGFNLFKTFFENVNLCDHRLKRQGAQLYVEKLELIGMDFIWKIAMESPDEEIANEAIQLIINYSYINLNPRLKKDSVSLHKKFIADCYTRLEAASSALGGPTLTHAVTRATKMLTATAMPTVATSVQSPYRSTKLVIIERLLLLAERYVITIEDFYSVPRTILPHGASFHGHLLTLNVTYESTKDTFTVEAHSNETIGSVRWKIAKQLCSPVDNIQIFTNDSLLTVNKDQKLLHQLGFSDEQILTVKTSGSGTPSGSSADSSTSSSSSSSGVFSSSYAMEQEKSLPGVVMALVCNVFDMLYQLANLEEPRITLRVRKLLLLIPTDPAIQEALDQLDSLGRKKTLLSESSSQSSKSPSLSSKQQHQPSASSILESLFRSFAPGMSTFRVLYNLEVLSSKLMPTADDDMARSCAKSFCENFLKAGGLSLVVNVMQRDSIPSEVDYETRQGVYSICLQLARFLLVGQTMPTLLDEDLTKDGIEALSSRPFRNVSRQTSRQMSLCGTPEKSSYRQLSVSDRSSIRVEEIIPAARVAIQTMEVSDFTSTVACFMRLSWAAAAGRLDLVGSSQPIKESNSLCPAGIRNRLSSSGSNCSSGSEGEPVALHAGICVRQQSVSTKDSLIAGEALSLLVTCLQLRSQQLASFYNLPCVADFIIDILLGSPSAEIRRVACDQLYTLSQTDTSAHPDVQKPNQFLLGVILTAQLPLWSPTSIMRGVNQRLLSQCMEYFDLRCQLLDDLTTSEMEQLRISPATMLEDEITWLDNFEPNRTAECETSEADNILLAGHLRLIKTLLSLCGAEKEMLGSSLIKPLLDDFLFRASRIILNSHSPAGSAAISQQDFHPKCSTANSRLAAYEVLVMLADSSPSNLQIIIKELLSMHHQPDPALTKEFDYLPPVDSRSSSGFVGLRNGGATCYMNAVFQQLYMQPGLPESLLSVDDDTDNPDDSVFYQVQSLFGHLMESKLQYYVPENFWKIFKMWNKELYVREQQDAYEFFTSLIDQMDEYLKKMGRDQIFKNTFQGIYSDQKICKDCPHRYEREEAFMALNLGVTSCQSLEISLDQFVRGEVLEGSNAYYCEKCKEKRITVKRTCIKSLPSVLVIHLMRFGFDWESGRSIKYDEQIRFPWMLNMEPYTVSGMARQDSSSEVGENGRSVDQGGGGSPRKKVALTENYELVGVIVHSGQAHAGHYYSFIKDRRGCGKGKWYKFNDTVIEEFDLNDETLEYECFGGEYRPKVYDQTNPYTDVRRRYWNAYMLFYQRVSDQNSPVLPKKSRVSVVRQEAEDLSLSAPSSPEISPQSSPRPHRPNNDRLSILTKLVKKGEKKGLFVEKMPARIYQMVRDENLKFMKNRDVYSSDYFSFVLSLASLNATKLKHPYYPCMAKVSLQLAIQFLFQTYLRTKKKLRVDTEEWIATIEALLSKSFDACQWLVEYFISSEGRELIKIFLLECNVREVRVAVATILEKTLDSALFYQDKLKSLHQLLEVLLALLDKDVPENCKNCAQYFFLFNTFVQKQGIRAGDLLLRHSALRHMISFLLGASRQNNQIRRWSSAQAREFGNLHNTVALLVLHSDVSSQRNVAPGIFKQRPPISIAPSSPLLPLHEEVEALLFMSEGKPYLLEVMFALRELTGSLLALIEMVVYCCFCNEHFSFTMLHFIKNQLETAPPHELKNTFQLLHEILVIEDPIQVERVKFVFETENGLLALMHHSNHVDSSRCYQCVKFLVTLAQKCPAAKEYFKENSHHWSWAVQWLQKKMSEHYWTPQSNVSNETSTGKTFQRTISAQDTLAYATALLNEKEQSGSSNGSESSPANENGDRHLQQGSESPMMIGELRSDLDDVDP

Cc1ncc2c(n1)CCN(C(=O)CCl)C2
inactive: USP16 -0.136 | USP19 -0.479 | USP24 -0.198 | USP25 -0.361 | USP28 -0.688
